D2 ag-1: activates the human D2 dopamine receptor; P14416; HEK293 T-REx D2 cells, calcium flux agonist mode; activation, % at 2 µM; 0.53% of 340,000 active; AID 485358;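 active = activation over 3 SD above normal in the single-dose calcium agonist read, cut at about 30% in these data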
Target sequence (P14416 whole entry, looked up): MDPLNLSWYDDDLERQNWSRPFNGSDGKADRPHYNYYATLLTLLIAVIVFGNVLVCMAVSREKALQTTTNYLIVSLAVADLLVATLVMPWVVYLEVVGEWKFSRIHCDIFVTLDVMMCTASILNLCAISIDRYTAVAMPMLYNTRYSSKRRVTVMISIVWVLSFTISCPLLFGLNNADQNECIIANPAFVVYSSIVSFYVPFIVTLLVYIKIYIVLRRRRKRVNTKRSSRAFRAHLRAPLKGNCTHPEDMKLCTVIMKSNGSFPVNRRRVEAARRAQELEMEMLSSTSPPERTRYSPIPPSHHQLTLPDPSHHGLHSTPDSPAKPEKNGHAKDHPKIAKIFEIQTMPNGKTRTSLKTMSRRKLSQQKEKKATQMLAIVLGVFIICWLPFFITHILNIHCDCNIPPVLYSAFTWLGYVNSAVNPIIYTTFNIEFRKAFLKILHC
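Agonism is scored from calcium flux in a force-coupled, inducible HEK293 cell line expressing D2, read kinetically for 180 s after compound addition against dopamine controls.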
D2 antag: D2 dopamine receptor (human) antagonism. P14416. HEK293 TREx D2 cells, calcium flux, dopamine EC80. inhibition, % at 10 µM. 2% of 340,000 active; in the data active = inhibition above about 30%; inactive = below that, where a call was filed
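Tetracycline-induced HEK293 TREx cells expressing D2 receptor forced-coupled to calcium signalling, loaded with no-wash calcium dye. Compounds added and calcium flux read 180 s, then dopamine added at EC80 and read a further 180 s.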
D2 ag-2: agonists of human D2 dopamine receptor (beta-arrestin); P14416; DiscoveRx PathHunter D2 beta-arrestin, luminescence, 90 min; 100% = 57 uM dopamine signal; activation, % (test concentration not listed); 0.084% of 360,000 active; in the data active = activation above about 40%; inconclusive = between about 15% and that limit
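Agonist mode: compounds alone added to overnight-plated D2 PathHunter cells for 90 min at 37 C, with 57 uM final dopamine (EC100) defining full response. Beta-arrestin recruitment detected by chemiluminescent reagent, read after 1 h at ambient temperature.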
D2 PAM-1: human D2 receptor positive allosteric modulation. 0.23% of 360,000 active. potentiation, % (test concentration not listed). AID 624464. DiscoveRx D2 beta-arrestin cells, luminescence, 90 min; 100% = 57 uM dopamine signal; in the data active = potentiation above about 50%; inconclusive = mostly about 30% to 49%
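PathHunter beta-arrestin assay in DiscoveRx D2 cells. Compounds were added with an EC20 of dopamine (50 nM final) for 90 min at 37 deg C. Luminescence was read 1 h after detection reagent, with 57 uM dopamine as the EC100 control.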
D2 PAM-2: positively modulates the human D2 dopamine receptor allosterically; 0.34% of 340,000 active; AID 485347; HEK293 T-REx D2, calcium flux, EC20 dopamine potentiation; potentiation, % at 10 µM; P14416;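 active = potentiation over 3 SD above the plate norm, cut at about 30% in these data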
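Cells plated with tetracycline inducer and held overnight at 30 C; calcium dye loaded 30–90 min at room temperature; baseline taken, compound added and read 180 s; EC20 dopamine then added and read 180 s.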
Each line names hits and unclear results; the compound was inactive in the other large screens. Compounds with a hit are over-represented: about 2.4% of the library has one in this group of screens.

Cc1ccc(N=C(NOC(=O)c2ccccc2)c2nonc2N)c(C)c1	D2 PAM-1 95
O=C(Cc1ccccc1)NC1CCN(Cc2ccccc2)CC1	D2 antag 36
O=C(c1ccc([N+](=O)[O-])cc1)N1CCC(n2nnc3cc(F)ccc32)CC1	D2 PAM-2 33
CCOc1ccc(NC(=O)CC2C(=O)N(c3ccccc3)C(=O)N2Cc2ccc3c(c2)OCO3)cc1 (stereo unspecified)	none (no result: D2 ag-1, D2 antag, D2 ag-2, D2 PAM-1)
Cc1ccc(NC(=O)CN2CCN(c3ccccc3F)CC2)cc1F	none (no result: D2 antag, D2 ag-2, D2 PAM-1)
C=CCC(NCc1ccccc1)c1ccco1 (stereo unspecified)	D2 PAM-2 40.7
Fc1ccc(OCCOCCN2CCCC2)cc1	none (no result: D2 ag-1, D2 antag, D2 PAM-2)
Cc1cccc(/C=N\NC(=O)c2ccc(Cl)cc2)c1O	D2 antag 30
CCO[C@H]1OC(C(=O)Nc2ccccc2)=C[C@@H](c2csc3ccccc23)[C@@H]1CCCO	none
CCOC(=O)c1c(S(=O)(=O)N2CCCC(C(=O)NCc3ccccc3OC)C2)c(C)n(C)c1C (stereo unspecified)	none (no result: D2 antag, D2 ag-2, D2 PAM-1)
CCCCNC(=O)Cn1c(=O)cc(C)c2c(C)nn(-c3cccc(Cl)c3C)c21	none (no result: D2 antag, D2 ag-2, D2 PAM-1)
N/C(Cc1ccc([N+](=O)[O-])cc1)=N\OC(=O)c1ccc(Br)o1	D2 ag-2 inconclusive, D2 PAM-1 131.7
CCOC(=O)CN(C(=O)CSc1nnc2c(n1)[nH]c1ccc(OC)cc12)c1ccc(F)cc1	D2 antag 80
Cc1cc(Nc2ccc(C)c(Cl)c2)n2nc(Cc3ccccc3)nc2n1	none (no result: D2 antag, D2 ag-2, D2 PAM-1)
O=C(CCNS(=O)(=O)c1ccc(Br)cc1)NC1CCN(Cc2ccccc2)CC1	none (no result: D2 ag-1, D2 antag, D2 PAM-2)
Cc1ccc(S(=O)(=O)NC(CC(=O)O)c2cccs2)cc1 (stereo unspecified)	none
CCCOC(=O)CSc1nnc2ccc3ccccc3n12	none (no result: D2 ag-1, D2 antag, D2 ag-2, D2 PAM-1)
O=c1nc2ccccc2c2n1CC(CN1CCN(C(c3ccccc3)c3ccccc3)CC1)N2 (stereo unspecified)	D2 antag 47.2
COc1ccc(CNC(=O)COC(=O)c2n[nH]c3ccccc23)cc1	none
COCCNC(=O)CN(C(=O)c1ccc(N2CCCC2)nc1)c1ccc(Cl)cc1	D2 PAM-2 34.2
COc1ccc(-n2nc([N+](=O)[O-])c(=NCCc3ccccc3)n2O)cc1	D2 ag-2 inconclusive, D2 PAM-1 131
CN(C)c1ccc(CN(Cc2ccco2)C(=O)COc2ccc(F)cc2)cc1	none (no result: D2 antag, D2 ag-2, D2 PAM-1, D2 PAM-2)
COc1ccc(NC(=O)N2CCCC(CCC(=O)N(C)CCc3ccccn3)C2)cc1 (stereo unspecified)	none
O=C(CCc1ccc(Oc2cc([N+](=O)[O-])cc([N+](=O)[O-])c2)cc1)N1CCCCCC1	D2 antag 37, D2 ag-2 inconclusive, D2 PAM-1 75
COc1cccc(CNS(=O)(=O)c2ccc(S(=O)(=O)N3CCCC3)cc2)c1	D2 PAM-2 32
O=C(Nc1ccc(Cl)cc1Cl)c1cc(S(=O)(=O)NCc2ccc3c(c2)OCO3)ccc1F	none (no result: D2 antag, D2 ag-2, D2 PAM-1)
COc1ccccc1N1CCN(CC(O)COc2ccc(C)cc2C)CC1 (stereo unspecified)	D2 antag 76
Cc1cnc(C(=O)Nc2ccccc2-c2nnn(CC(=O)NC3CCCC3)n2)cn1	D2 antag 30
c1ccc(N2CCN(c3nc(-c4cccs4)nc4ccccc34)CC2)cc1	none (no result: D2 ag-1, D2 antag)
COc1ccc(OCc2nnc(SCC(=O)Nc3cccc(Cl)c3)o2)cc1	D2 antag 43
O=C(Nc1ccc(Cl)cc1C(F)(F)F)C(Sc1nnc(-c2cccs2)o1)c1ccccc1 (stereo unspecified)	none
CCOC(=O)c1oc2cccc(OC(C)=O)c2c1C	D2 antag 36.7
CN1C2=C(C#N)C(c3ccccc3)(C(F)(F)F)NC(=O)N2c2ccccc21 (stereo unspecified)	D2 antag 32.2
COC(C[C@@H](O)CC(=O)[C@@H](C)OCc1ccccc1)OC	none
Cc1cc(C(=O)CN2C(=O)C(=O)N(C3CCCC3)C2=O)c(C)n1CCc1ccccc1	none
Cc1cc2nc3c(=O)n(CCc4ccccc4)c(=O)[nH]c3nc2cc1N	D2 ag-1 95.3
O=C(c1ccc(S(=O)(=O)Nc2ccccc2Cl)cc1)N1CCCC1	none (no result: D2 ag-1, D2 antag, D2 PAM-2)
CCOC(=O)/C(=C/C=C1\Sc2ccccc2N1CC)C(C)=O	D2 ag-1 35
CCn1c(CC2C(=O)N(C)c3ccccc32)nc2ccccc2c1=O (stereo unspecified)	none (no result: D2 antag, D2 ag-2, D2 PAM-1)
COc1ccc(Cl)cc1NC(=O)CSc1nc2c(oc3ccccc32)c(=O)n1Cc1ccco1	none (no result: D2 ag-1, D2 antag, D2 ag-2, D2 PAM-1)
CCOc1ccc(N2CC(c3nc4ccccc4n3CCCOc3ccccc3OC)CC2=O)cc1 (stereo unspecified)	none (no result: D2 antag, D2 ag-2, D2 PAM-1)
O=C1c2cc3ccccc3c(-c3ccccc3)c2C(=O)N1c1ccccn1	D2 antag 46
COc1ccc(CCNc2ncnc3c2c(-c2ccccc2)cn3-c2ccc(Cl)cc2)cc1OC	none (no result: D2 antag, D2 ag-2, D2 PAM-1)
COc1ccc(-n2c(SCC(=O)Nc3ccccc3)nc3c(c2=O)SCC3)cc1	D2 antag 31
CC(C)(C)c1ccc(C(=O)Nc2ccc([N+](=O)[O-])cn2)cc1	D2 antag 36
CC(C)c1ccc(-c2nnn(CCC(=O)O)n2)cc1	D2 ag-2 inconclusive, D2 PAM-1 81
Cc1nc(N2CCN(c3ccccn3)CC2)c2c(C)c(C(=O)N3CCN(c4cccc(Cl)c4)CC3)sc2n1	D2 PAM-2 30.7
Cn1c(NCC(O)c2ccccc2)nc2c1c(=O)n(Cc1ccc(Cl)c(Cl)c1)c(=O)n2C (stereo unspecified)	D2 PAM-1 54 (no result: D2 ag-1, D2 antag, D2 PAM-2)
CC1=C(C(=O)Nc2cccc(C(=O)NC(C)C)c2)SCCO1	none
Cc1ccc2c(c1Br)/C(=N/N1C(=O)c3ccccc3C1=O)C(=O)N2	none
Brc1ccc(Oc2ncc(CN3CCN(c4ccccc4)CC3)s2)cc1	D2 ag-2 44.7
CC(C)CC(=O)Nc1cccc(-c2csc(-c3ccccc3)n2)c1	none
COc1ccc(NC(=O)CSc2ccc(-c3ccccn3)nn2)cc1OC	D2 ag-2 54, D2 PAM-1 inconclusive
COC(=O)c1c(NC(=O)c2ccco2)sc2c1CCC2	D2 PAM-2 30
CCOC(=O)CSc1nc2sc3c(c2c(=O)[nH]1)CCCC3	none
CCCCNC(=S)NCc1ccc2[nH]c(C)cc2c1	D2 antag 30.3
Cc1cccc(C)c1N1C(=O)c2cccc([N+](=O)[O-])c2C1=O	D2 PAM-1 82.7
CC(C)NC(=O)Cn1c(=O)nc(-c2ccccc2)c2ccccc21	none (no result: D2 antag, D2 ag-2, D2 PAM-1)
CCOC(=O)c1ccc(-c2ccc3[nH]c4ccccc4c(=O)c3c2)cc1F	D2 antag 30.9
Cc1cccc(C)c1NC(=O)C(=O)NCCCN1CCOCC1	none (no result: D2 ag-1, D2 antag, D2 PAM-2)
Cc1ccccc1NC1=NC(=S)N(CC(N)=O)C12CCOC(C)(C)C2 (stereo unspecified)	D2 antag 44
